In the library only some 27% were active in any assay of this set; here they are far more common.
CYP2C19 inh: blockers of cytochrome P450 2C19 activity – biochemical, luminescence, ADME assay, primary screen | P33261 | CYP2C19 Supersomes, luciferin-H EGE luminescence, 30 min | inhibition, % at 5 µM | hit rate 21% among 96,000 | AID 778, 2007;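 active = CYP2C19 inhibition above a set limit at 5 µM in the primary screen, cut at about 50% in these data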;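 note: plate controls were negative control wells for no effect and 2.5 mM tranylcypromine positive control for full effect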
EphB4 ephrin blk: EphB4-ephrin-B2 interaction antagonists, primary screen, biochemical, TNYL-RAW peptide probe, fluorescence polarization | EphB4 LBD / TNYL-RAW-Alexa532 peptide | Ephrin type-B receptor 4 (Homo sapiens), P54760 | inhibition, % at 7 µM | hit rate 0.15% among 97,000;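 active = inhibition above the screen-wide mean inhibition plus 3 SD, cut at about 15% in these data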;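 note: 0% = DMSO wells and 100% = excess unlabeled TNYL-RAW peptide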
Target sequence (P54760 whole entry, looked up, the tested form may be a part): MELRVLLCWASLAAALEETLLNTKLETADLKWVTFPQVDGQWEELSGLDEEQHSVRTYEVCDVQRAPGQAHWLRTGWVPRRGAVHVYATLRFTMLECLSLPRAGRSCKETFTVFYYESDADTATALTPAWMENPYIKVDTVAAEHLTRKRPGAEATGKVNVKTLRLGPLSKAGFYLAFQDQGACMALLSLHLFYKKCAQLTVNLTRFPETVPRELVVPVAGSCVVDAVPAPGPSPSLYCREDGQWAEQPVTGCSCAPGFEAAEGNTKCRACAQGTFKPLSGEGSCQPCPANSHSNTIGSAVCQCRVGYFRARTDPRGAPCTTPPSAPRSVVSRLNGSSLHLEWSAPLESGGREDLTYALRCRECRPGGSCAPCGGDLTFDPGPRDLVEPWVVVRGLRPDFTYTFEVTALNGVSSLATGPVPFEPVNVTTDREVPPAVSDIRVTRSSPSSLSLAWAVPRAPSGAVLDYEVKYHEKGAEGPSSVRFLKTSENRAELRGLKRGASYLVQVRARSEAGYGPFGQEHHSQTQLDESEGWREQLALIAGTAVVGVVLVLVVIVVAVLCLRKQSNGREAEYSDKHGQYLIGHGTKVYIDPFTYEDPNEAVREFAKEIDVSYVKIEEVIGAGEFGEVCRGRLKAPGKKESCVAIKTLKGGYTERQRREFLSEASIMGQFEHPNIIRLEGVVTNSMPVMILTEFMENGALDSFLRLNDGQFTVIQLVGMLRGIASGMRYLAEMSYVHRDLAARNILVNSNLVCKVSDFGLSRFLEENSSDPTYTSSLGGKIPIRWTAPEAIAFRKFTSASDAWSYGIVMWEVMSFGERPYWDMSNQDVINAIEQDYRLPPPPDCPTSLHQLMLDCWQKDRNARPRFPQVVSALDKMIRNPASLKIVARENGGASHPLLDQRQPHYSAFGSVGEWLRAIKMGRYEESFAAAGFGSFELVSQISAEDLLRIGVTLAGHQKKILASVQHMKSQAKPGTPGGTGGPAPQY
CYP2C9 inhib: blockers of cytochrome P450 2C9 activity – biochemical, luminescence, ADME assay, primary screen | CYP2C9 Supersomes, luciferin-H conversion | inhibition, % at 5 µM | hit rate 20% among 96,000 | AID 777, 2007 | P11712;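 active = blocking of liver enzyme CYP2C9 beyond about 50% at 5 µM, limit read from the data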
CYP2C19 act: human CYP2C19 activators, primary screen, biochemical, luminescence; Cytochrome P450 2C19 (Homo sapiens), P33261; recombinant CYP2C19, luciferin-H EGE luminescence; hits give high values; 0 = fully inhibited enzyme, 1 = untreated enzyme; activation factor at 5 µM; 96,000 tested, under 10 active; AID 1025, 2008;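 active = activation factor of at least 2 at 5 µM in the primary screen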;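 note: 0 = wells with 2.5 mM tranylcypromine and 1 = vehicle-only wells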
CYP2C9 act: human CYP2C9 activators, primary screen, biochemical, luminescence. activation factor at 5 µM. recombinant CYP2C9, luciferin-H conversion; hits give high values; factor 1 = untreated enzyme, 0 = blocked. hit rate 1.4% among 96,000;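 active = activation factor of 2 or more for CYP2C9 at a 5 µM dose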;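 note: 0 = sulfaphenazole-blocked wells and 1 = vehicle-only wells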
* marks the source's active call; other numbers are inactive results; · = not tested or not shown.

SMILES | CYP2C19 inh | EphB4 ephrin blk | CYP2C9 inhib | CYP2C19 act | CYP2C9 act
O=C1CCC(C(=O)Nc2cccc3ccccc23)N1 (stereo not given) | 3 | 0 | -11 | 1 | 1.1
O=C(O)c1cccc(C(=O)Cc2ccccc2)c1 | 35 | -3 | 16 | 0.6 | 0.8
Cc1ccc(C)c(N2CC(=O)N(c3cc(C)ccc3C)CC2=O)c1 | -11 | 7 | -14 | 1.1 | 1.1
COc1cccc(Oc2cnc(N)nc2-c2ccc(OC)cc2O)c1 | 76* | 7 | 79* | 0.2 | 0.2
O=C(Nc1cccc(Cl)c1)N1CCN(c2ncccn2)CC1 | 89* | 1 | 56* | 0.1 | 0.4
C=C(C)COc1ccc(-c2nc(N)ncc2-c2ccc(OC)cc2)c(O)c1 | 36 | 14 | 52* | 0.6 | 0.5
CC(C)(O)C#CC#CCN1CCOCC1 | -6 | 3 | 10 | 1.1 | 0.9
O=S(=O)(c1ccccc1)n1nc(-c2ccccc2)nc1NCc1ccco1 | 29 | 0 | 40 | 0.7 | 0.6
C=CCNC(=O)C(C#N)c1nc2ccccc2nc1N1CCN(Cc2ccccc2)CC1 (stereo not given) | 4 | 6 | 9 | 1 | 0.9
CSc1cccc(NC(=O)c2ccc(Cl)nc2)c1 | 17 | 7 | -3 | 0.8 | 1
O=C(COc1ccc(Cl)cc1)NCc1nnc(SCC(=O)NC2CCCC2)o1 | -13 | 0 | -71 | 1.1 | 1.7
N#Cc1c(NC(=O)CN2CCOCC2)oc(-c2ccccc2)c1-c1ccccc1 | 12 | -12 | 45 | 0.9 | 0.6
CC(=NCCCn1ccnc1)c1c(O)n(Cc2ccccc2)c(=O)[nH]c1=O | 44 | 4 | 78* | 0.6 | 0.2
O=C(COC(=O)CCC1CCCCC1)Nc1ccc(OC(F)F)cc1 | 18 | 3 | -11 | 0.8 | 1.1
COC(=O)C1=CNC=C(C(=O)OC)C1c1ccc(C(=O)OC)cc1 | 99* | · | 95* | 0 | 0
Cc1cc(Cl)ccc1NC(=S)NCc1ccc(Cl)cc1 | 52* | 4 | 52* | 0.5 | 0.5
Cc1ccc(C(=O)Oc2cccc(NC(=O)c3ccco3)c2)cc1S(=O)(=O)N1CCC(C)CC1 | 60* | 3 | 85* | 0.4 | 0.1
CCOCC(=O)Nc1nnc(SCCOC)s1 | 1 | -3 | 51* | 1 | 0.5
COCc1[nH]nc2c1C1(C(=O)N(C)c3ccccc31)C(C#N)=C(N)O2 (stereo not given) | -4 | 4 | 0 | 1 | 1
O=C(O)C(Cc1ccccc1)NS(=O)(=O)c1ccc2c(c1)OCCO2 (stereo not given) | 15 | 4 | -2 | 0.8 | 1
Cc1c(Cl)cccc1-n1ccnc1SCC(=O)O | 7 | 7 | 67* | 0.9 | 0.3
Cc1nc2ccc(NC(=O)c3cccc(C(F)(F)F)c3)cc2o1 | 22 | -1 | 20 | 0.8 | 0.8
CCOc1c(CNCCNC(=O)c2nonc2N)cccc1OC | 74* | 8 | -8 | 0.3 | 1.1
CCOCCCNc1nc2c([nH]1)c(=O)n(C)c(=O)n2C | -15 | 10 | 0 | 1.1 | 1
Cc1ccc(NC(=O)Nc2ccccc2C#N)c(Cl)c1 | 11 | 5 | -9 | 0.9 | 1.1
SMILES | CYP2C19 inh | EphB4 ephrin blk | CYP2C9 inhib | CYP2C19 act | CYP2C9 act
COc1ccccc1NC(=S)NCCc1c[nH]c2ccccc12 | 86* | -7 | -135 | 0.1 | 2.4*
O=C(c1ccccc1)c1ccc(OCC(O)CN2CCCCC2)cc1 (stereo not given) | 18 | -4 | 9 | 0.8 | 0.9
O=C(C1CC(c2ccc(F)cc2)=NO1)N1CCCCC1 (stereo not given) | · | 2 | · | · | ·
CC(C)(C)C(=O)COC(=O)CNC(=O)c1ccc(Oc2ccccc2)cc1 | 22 | -6 | 53* | 0.8 | 0.5
CC(=O)OCC1OC(n2ccc(=O)[nH]c2=O)C(O)C1O (stereo not given) | 9 | -1 | 19 | 0.9 | 0.8
COc1ccc(CCn2c(C)c(C(C)=O)c3cc(OC(=O)c4ccco4)ccc32)cc1OC | 83* | 0 | 87* | 0.2 | 0.1
CCOC(=O)c1ccccc1NC(=O)CN1C(=O)CCS(=O)(=O)c2ccccc21 | · | 9 | · | · | ·
O=S(=O)(/N=C(/c1ccccc1Cl)N1CCOCC1)c1ccccc1 | 11 | -2 | 0 | 0.9 | 1
O=C(Nc1ccc(Br)cc1)c1ccc(N2C(=O)C3CC=C(Cl)CC3C2=O)cc1 (stereo not given) | 13 | -9 | 74* | 0.9 | 0.3
Cc1sc(-c2ccccn2)nc1OC(=O)c1ccc(Cl)cc1 | -10 | -7 | -3 | 1.1 | 1
O=C(C1CC1)N1CCc2cc(Br)cc(S(=O)(=O)N3CCOCC3)c21 | 35 | -8 | 72* | 0.6 | 0.3
N#Cc1ccc(Cl)cc1NC(=O)COC(=O)c1ccc2c(c1)OCCO2 | 18 | 2 | 15 | 0.8 | 0.8
Cc1ccc(NC(=O)CSCC(=O)Nc2ncc3c(n2)CC(c2ccco2)CC3=O)cc1 (stereo not given) | 25 | 0 | 62* | 0.8 | 0.4
COC(=O)CNC(=O)c1nn(-c2cccc(OC)c2)c(=O)c2ccccc12 | 3 | · | 16 | 1 | 0.8
O=C(COC(=O)c1ccc(S(=O)(=O)NCc2ccco2)cc1)Nc1ccc(OC(F)F)cc1 | 29 | 1 | 61* | 0.7 | 0.4
CCOC(=O)C1CCCN(CC(=O)Nc2c(C(=O)OC)[nH]c3ccc(Cl)cc23)C1 (stereo not given) | 91* | -2 | 91* | 0.1 | 0.1
O=[N+]([O-])c1nn(-c2ccccc2)n(O)c1=NCc1ccc2c(c1)OCO2 | 77* | -10 | 53* | 0.2 | 0.5
CCOc1cc(/C=C2\N=C(SCC)SC2=O)cc([N+](=O)[O-])c1OC(C)=O | -8 | -7 | 72* | 1.1 | 0.3
COc1ccccc1OCCn1cc(C(=O)c2ccco2)c2ccccc21 | 25 | -2 | 84* | 0.8 | 0.2
CCCCNC(=O)COC(=O)c1cc2c(C)nn(-c3ccccc3)c2s1 | 51* | · | 78* | 0.5 | 0.2
Cc1ccc(OCC(=O)Nc2oc(-c3ccccc3)c(-c3ccccc3)c2C#N)cc1 | · | 4 | · | · | ·
C/C(=N\NC(=O)c1cccc(Cl)c1)c1cccc(NC(=O)c2ccco2)c1 | 21 | -1 | 14 | 0.8 | 0.9
C=CCNC(=O)c1onc(CSc2ccc(F)c(F)c2)c1C(=O)O | 44 | 7 | 77* | 0.6 | 0.2
O=C1C2C3C=CC(C3)C2C(=O)N1/N=C/c1cc(Br)cc([N+](=O)[O-])c1O (stereo not given) | -6 | 3 | 41 | 1.1 | 0.6
COc1ccnc(CSC(N)=Nc2ccc(F)cc2)c1 | · | 2 | · | · | ·
O=C(NC(Cc1ccccc1)c1ccc2c(c1)OCCCO2)c1ccc(F)cc1 (stereo not given) | 64* | -9 | 90* | 0.4 | 0.1
